In all, about 310,000 compounds went through this assay and about 1,500 (0.48%) were called active. This excerpt belongs to a sample that is enriched for actives. A number with no mark means an inactive call.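 How the source made its calls: active means binding more than 3 SD below its plate's average and above zero; inconclusive means below that plate limit but binding exactly zero; inactive means the rest.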
Biological target: Desmoglein-3 (Homo sapiens) (UniProt P32926)
Test: blockers of anti-DSG3 scFv binding – biochemical, bead-based, flow cytometry, scFv-GFP, primary screen (AID 588358);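 further: hits lower antibody fragment binding to DSG3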
Conditions: DSG3-coupled beads, at 10 µM, stronger effect = lower value

Sequence of Desmoglein-3 (Homo sapiens) (P32926 whole entry, looked up, the tested form may be a part): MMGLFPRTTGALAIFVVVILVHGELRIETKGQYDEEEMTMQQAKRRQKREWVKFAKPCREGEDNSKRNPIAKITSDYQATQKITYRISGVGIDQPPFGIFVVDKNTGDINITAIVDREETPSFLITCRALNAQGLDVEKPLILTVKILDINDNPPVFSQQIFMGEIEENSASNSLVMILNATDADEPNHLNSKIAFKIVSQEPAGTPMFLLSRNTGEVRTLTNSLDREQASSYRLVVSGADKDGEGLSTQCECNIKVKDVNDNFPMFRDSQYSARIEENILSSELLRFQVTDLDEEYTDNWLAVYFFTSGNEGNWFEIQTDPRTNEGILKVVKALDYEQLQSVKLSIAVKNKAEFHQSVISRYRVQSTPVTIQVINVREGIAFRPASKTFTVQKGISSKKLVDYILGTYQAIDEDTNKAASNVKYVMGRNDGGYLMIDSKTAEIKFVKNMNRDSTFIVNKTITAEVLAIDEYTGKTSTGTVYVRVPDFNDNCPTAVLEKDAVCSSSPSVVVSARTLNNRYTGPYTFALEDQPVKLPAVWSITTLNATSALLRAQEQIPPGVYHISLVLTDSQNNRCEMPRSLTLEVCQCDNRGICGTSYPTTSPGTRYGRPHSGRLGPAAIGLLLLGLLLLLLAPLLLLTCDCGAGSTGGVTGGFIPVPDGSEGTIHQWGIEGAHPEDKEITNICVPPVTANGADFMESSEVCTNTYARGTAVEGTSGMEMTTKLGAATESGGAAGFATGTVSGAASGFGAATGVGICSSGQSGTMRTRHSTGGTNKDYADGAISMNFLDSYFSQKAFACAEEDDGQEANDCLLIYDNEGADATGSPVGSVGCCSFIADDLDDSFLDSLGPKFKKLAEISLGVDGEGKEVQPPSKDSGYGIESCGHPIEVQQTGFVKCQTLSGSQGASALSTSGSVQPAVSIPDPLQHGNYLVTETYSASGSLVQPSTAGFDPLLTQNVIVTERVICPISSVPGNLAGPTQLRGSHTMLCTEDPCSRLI

First: COc1ccc(-c2cc(C(=O)NCCCn3ccnc3)no2)cc1
Second: Cc1ccc(S(=O)(=O)c2nc(NCCCn3ccnc3)sc2Cl)cc1
The binding (percent of control) of the first is higher: 104% for the first, 98.5% for the second.

Going from `Cc1ccc(CCNC(=O)CN2C(=O)CSc3ccc(S(=O)(=O)N4CCOCC4)cc32)cc1` to `CCOc1ccc(CCNC(=O)COC(=O)c2ccc(C)c(S(=O)(=O)N3CCOCC3)c2)cc1OCC`, the binding (percent of control) falls from 100% to 97.5%.

Going from `Cc1ccc(C(=O)N2CCCc3ccccc32)c(Cl)c1` to `Cc1ccc(-c2nc3ccc(Cl)cn3c2Cc2ccccc2)cc1`, the binding (percent of control) rises from 104% to 111%.

First: C[C@@H]1CN([C@@H](C)CO)C(=O)c2cc(Br)cnc2O[C@H]1CN(C)Cc1ccc(-c2ccccc2)cc1
Second: O=S(=O)(c1ccc(Br)cc1)c1nc(-c2ccccc2)oc1NCc1cccnc1
The binding (percent of control) of the first is higher: 101% for the first, 78.8% for the second.

Going from `O=S(=O)(c1ccc(Cl)cc1)c1nc(-c2ccccc2F)oc1NCCN1CCOCC1` to `CCCc1ccc(S(=O)(=O)N2CCN(C(=O)c3cc(C)on3)CC2)cc1`, the binding (percent of control) falls from 103% to 96.3%.

Compared with `C=CCn1c(C)cc(C2=NNC(=NCC)SC2)c1C`, `Clc1cccc(N=C2NN=C(c3ccc4c(c3)OCCO4)CS2)c1` is higher in binding (percent of control): 80.2% for the first, 97.3% for the second.

Compared with `COc1ccc(N2C(=O)CC(N3CCC(C(N)=O)CC3)C2=O)cc1` (configuration not stated), `COc1ccc(N2C(=O)CC(Sc3n[nH]c(-c4ccc(C)cc4)n3)C2=O)cc1` (configuration not stated) is lower in binding (percent of control): 97.6% for the first, 85.3% for the second.

Compared with `Cc1cccc(C)c1NC(=O)CNC(=O)c1ccc(N2CCOCC2)c([N+](=O)[O-])c1`, `CC1=C(C(=O)Nc2cccc(C(=O)NCC(C)c3ccccc3)c2)SCCO1` (configuration not stated) is higher in binding (percent of control): 95.2% for the first, 106% for the second.

Compared with `COc1ccc2nc(-c3ccccn3)ccc2c1`, `CCCCCCn1c(=O)n2n(c1=O)C[C@]1(OC(=O)NCc3ccc(OC)c(OC)c3)CN(S(=O)(=O)c3ccc(C)cc3)C[C@]1(O)C2` is higher in binding (percent of control): 101% for the first, 108% for the second.

`Cc1ccc(-c2nc(C#N)c(NCCCn3ccnc3)o2)cc1` was tested, and the binding (percent of control) was 66.2% (active).
In the case of `O=S(=O)(c1ccccc1)c1nc(-c2ccccc2F)oc1NCc1cccnc1`, the binding (percent of control) is reported as 91.8% (active).
`COCCn1c(C)cc(C2=NNC(=Nc3ccc(F)cc3)SC2)c1C` was tested, and the binding (percent of control) was 76.6% (active).
`COc1ccc(N2C(=O)CC(SC(C)C)C2=O)cc1` (configuration not stated) was tested, and the binding (percent of control) was 68% (active).
